High-throughput results as filed in PubChem BioAssay.
GALR2 blocker: GALR2 antagonists in receptor-expressing cells, primary screen | antagonist mode | inhibition, % at 4 µM | 140,000 compounds, 0.39% hits | AID 828, 2007; in the data active = inhibition above about 27%;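 note: cells stimulated with galanin 1-16 at roughly its EC80; 0% = agonist challenge control and 100% = basal control without agonist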
Target sequence (O43603 whole entry, looked up): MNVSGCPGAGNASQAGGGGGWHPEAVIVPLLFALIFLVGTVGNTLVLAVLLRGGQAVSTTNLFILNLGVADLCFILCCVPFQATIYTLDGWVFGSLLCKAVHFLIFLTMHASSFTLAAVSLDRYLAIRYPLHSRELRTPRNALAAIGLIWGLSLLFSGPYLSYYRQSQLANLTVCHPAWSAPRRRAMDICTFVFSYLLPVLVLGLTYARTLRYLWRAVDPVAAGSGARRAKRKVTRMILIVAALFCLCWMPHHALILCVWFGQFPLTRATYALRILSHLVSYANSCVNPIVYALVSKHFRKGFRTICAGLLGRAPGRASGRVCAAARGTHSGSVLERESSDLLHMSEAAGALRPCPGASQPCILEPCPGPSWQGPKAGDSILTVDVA
S1P2 agonist: S1P2 receptor agonists, primary screen, cell-based; Sphingosine 1-phosphate receptor 2 (Homo sapiens), O95136; S1P2-expressing cell line, agonist reporter read-out; activation, % at 4.5 µM; 97,000 compounds, 0.46% hits; in the data active = activation above about 16%;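 note: 0% = vehicle low control and 100% = maximal reference agonist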
GALR2 agonist: GALR2 receptor agonists, primary screen, cell-based. activation, % (concentration not given with the values). GALR2-expressing cells, agonist activation read-out. Galanin receptor type 2 (Homo sapiens), O43603. 140,000 compounds, 0.48% hits; in the data active = activation above about 5%, passing the limit was not always enough;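 note: 0% = vehicle buffer wells and 100% = reference agonist at full effect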
hDAT+cocaine: changed hDAT dopamine uptake under cocaine IC80, either direction, primary screen, cocaine antagonist project, cell-based, LLC-PK1 hDAT, [14C]-dopamine uptake, MLSMR | Sodium-dependent dopamine transporter (Homo sapiens), Q01959 | B-score at 10 µM | 110,000 compounds, 1.3% hits | LLC-PK1 hDAT cells, [14C]-dopamine uptake with cocaine IC80; actives deviate in either direction | AID 449768, 2010;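 active = Z score or B-score, a plate-position-corrected score, falls beyond the plate's 99.7% confidence bounds, in either direction; inactive = both scores lie inside the 99.7% bounds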;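 note: scored against the spread of the other compound wells on the same plate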
S1P2 blocker: human S1P2 receptor antagonists, primary screen, cell-based. Sphingosine 1-phosphate receptor 2 (Homo sapiens), O95136. cell-based S1P2 antagonist assay, inhibition at 5 uM. inhibition, % at 5 µM. 97,000 compounds, 0.21% hits; in the data active = inhibition above about 45%;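 note: CRE beta-lactamase reporter cells expressing human S1P2 stimulated with S1P; 0% = agonist at EC80 alone and 100% = agonist plus reference antagonist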
The depositor's hits bear a star; . = not tested or not shown; ! = a repeat was not active. Shown are actives, neighbours in structure and some others; about 2.1% of the full set was active somewhere.

SMILES | GALR2 blocker | S1P2 agonist | GALR2 agonist | hDAT+cocaine | S1P2 blocker
O=C(/C=C/c1ccccc1)NC(NC(=S)Nc1ccc(Cl)cc1)C(Cl)(Cl)Cl (configuration not stated) | -12 | -3 | -2 | -2.8* | 19
CCN(CCCCCN(C)C)Cc1cc2ccccc2o1 | 3 | . | -1 | . | .
Cc1ccc(CNC(=O)c2ccc(N3CCCC3=O)cc2)cc1 | 7 | -2 | -2 | 0.94 | 6
N#C/C(=C/c1ccc(N2CCCCCC2)o1)c1ccc(Cl)cc1 | 27 | -5 | 0 | -0.82 | 49*
O=C(CN1C(=O)NC2(CCCCC2)C1=O)NC1CCCc2ccccc21 (configuration not stated) | 3 | . | -1 | . | .
O=C(Nc1ccc(-c2noc(CCc3ccccc3)n2)cc1)c1cccnc1 | 20 | . | -2 | 0.63 | .
CCN(CC(=O)NC1CCS(=O)(=O)C1)S(=O)(=O)c1ccc(C)c(C)c1 (configuration not stated) | -12 | . | 0 | . | .
CN=C(Nc1ccccc1OC)SC1CC(=O)N(c2ccc(C(=O)OC)cc2)C1=O (configuration not stated) | 5 | -3 | -2 | 2.4* | -21
COc1ccc(N(C(=O)Cc2cccs2)C(C(=O)NC2CCCCC2)c2cccn2C)cc1OC (configuration not stated) | -15 | -10 | -2 | 0.21 | -22
CCOC(=O)C1=C(C)Nc2sc(C(=O)c3ccc(F)cc3)c(N)c2C1c1ccc(C(=O)OC)cc1 (configuration not stated) | -9 | . | -1 | . | .
O=C(NC(NC(=S)Nc1c(Cl)cccc1Cl)C(Cl)(Cl)Cl)c1cccc([N+](=O)[O-])c1 (configuration not stated) | 9 | . | -1 | . | .
CC1(C)NC(C)(C)c2nonc2/C1=N\O | 7 | . | -1 | 2.8* | .
CC(C)(C)NC(=O)C(=O)NNC(=O)COc1ccc(Br)cc1 | 0 | . | 0 | . | .
CCN1C(=O)c2cccc3c(NC(=O)c4ccc(S(=O)(=O)N5CCOCC5)cc4)ccc1c23 | -7 | -4 | -2 | 3.7* | -13
O=C(Nc1ccc(Cl)cc1)N1CCN(c2ccc3nnc(-c4ccc(F)cc4)n3n2)CC1 | 14 | . | 1 | 2.8* | .
O=C(NCCCn1ccnc1)c1cc(S(=O)(=O)N2CCOCC2)c(Cl)cc1Cl | 7 | . | -1 | 0.34 | .
Cn1c2c(c(=O)n(C)c1=O)C(CC(=O)Nc1ccccc1)C(=O)N2 (configuration not stated) | -5 | -7 | -1 | -7.9* | 7
Cn1c(=O)[nH]c(=O)c2[nH]c(N(Cc3ccccc3)Cc3ccccc3)nc21 | -21 | 5 | 1 | 1.3 | 56*
CN(C)c1ccc(-c2nn3c(-c4ccc(Cl)cc4Cl)nnc3s2)cc1 | -1 | . | 6.0* | . | .
O=C(O)CSc1nnc(-c2cccnc2)n1Cc1ccccc1 | 15 | . | -2 | -7* | .
CCC(=O)c1ccc(N2CCN(C(=O)COc3ccc(F)cc3)CC2)c(F)c1 | 4 | -5 | 0 | 2.8 | 10
O=C(Nc1ccc2c(c1)OCCO2)c1cc2sccc2n1Cc1ccccc1 | -4 | -1 | -2 | 1.4 | 9
COc1ccccc1S(=O)(=O)Cc1ccc(C(=O)NCCN2CCCCCC2)o1 | -3 | . | -2 | -0.77 | .
Cn1c(C(=O)NCCN2CCN(Cc3ccccc3)CC2)cc2c(=O)n(C)c3ccccc3c21 | . | . | . | 3.2* | .
NC(=O)c1c(NC(=O)CSc2nnc(-c3ccccc3)n2CC2CCCO2)sc2c1CCC2 (configuration not stated) | 5 | -1 | -2 | 2.7* | 1
SMILES | GALR2 blocker | S1P2 agonist | GALR2 agonist | hDAT+cocaine | S1P2 blocker
O=C(CSc1ncn[nH]1)NCCCc1ccccc1 | 8 | -4 | -2 | -0.33 | 18
O=C1CC(O)(C(F)(F)F)Oc2c1ccc1ccccc21 (configuration not stated) | 12 | -8 | -3 | -3.5* | 23
Cc1ccc2cc(C)c3nnc(SCC(=O)Nc4nc5c(s4)CCCC5)n3c2c1 | 0 | 0 | -2 | 0.24 | -3
O=C(Nc1nc2ccccc2s1)c1cc2c(s1)-c1ccccc1OC2 | -4 | 40* | 3 | -0.037 | -45
COc1ccccc1OCC(=O)OC/C(O)=C(\C#N)c1nc2ccccc2[nH]1 | -3 | . | -1 | . | .
CCOc1ccccc1-c1cc(-c2n[nH]c(=S)n2CC)c2ccccc2n1 | -2 | . | -2 | . | .
COc1ccc(/C=N/Nc2snc(SC)c2C#N)cc1OC | 18 | -6 | 5.1* | -0.36 | -12
COc1cccc(NC(=O)CN2CCN(c3ccc(F)cc3)CC2)c1 | -6 | -4 | -3 | -2.5* | -19
CCN(C(=O)c1cnc(N2CCN(c3ncccn3)CC2)c2ccccc12)c1cccc(Cl)c1 | 7 | -7 | 0 | 2.2*! | -27
CCCCn1c(/N=C/c2cc(OC)ccc2O)nc2ccccc21 | 20 | -5 | -2 | 2.7* | 8
Cc1ccc(-n2c(SCC(N)=O)nnc2-c2ccccn2)cc1C | -1 | 1 | -2 | -0.53 | -22
O=C(Nc1ccc(N2CCN(C(=O)c3ccco3)CC2)c(Cl)c1)c1cc2ccccc2o1 | 16 | -9 | -3 | . | 65*
CCCCCCn1c2c(c(=N)c3c1CCC3)CCC2 | -3 | -5 | -2 | -0.5 | 0
O=C(NCc1cccc(Cl)c1)c1ccc(S(=O)(=O)Nc2cccc(C(F)(F)F)c2)cc1 | 9 | . | 1 | . | .
C=CCOC(=O)C1=C(C)OC(N)=C(C#N)C1c1c(C)nn(-c2ccccc2)c1Cl (configuration not stated) | 4 | -10 | 0 | 0.51 | 16
CS(=O)(=O)N(CC(=O)N/N=C/c1cc([N+](=O)[O-])ccc1Cl)c1ccccc1 | -2 | -9 | -2 | 2* | 2
O=S(=O)(Nc1ncnc2sc3c(c12)CCC3)c1ccc(Cl)s1 | 5 | 1 | -1 | -2.4* | 3
CCn1nc(C(=O)OC(C(=O)c2c[nH]c3ccccc23)c2ccccc2)c2ccccc2c1=O (configuration not stated) | -14 | 5 | 2 | 1.3 | -55
CCOC(=O)Cc1c(C)c2ccc(N(CC)CC)cc2oc1=O | -4 | 20* | 19* | . | -6
COc1ccc(C2=Nn3c(nnc3-c3ccccc3OC)SC2)cc1OC | 30* | 34* | 3 | 0.21 | -33
Cn1c(C(=O)O)c(CC(=O)Nc2ccc3c(c2)OCCO3)c2ccccc21 | 2 | -3 | -3 | 0.1 | 3
COc1cccc(-c2nnc3n2N=C(C(C)(C)C)CS3)c1 | 20 | -8 | -2 | 0.61 | 98*
O=c1c(Cl)c(N/N=C/c2ccc(Cl)cc2)cnn1-c1ccccc1 | -5 | . | 2 | . | .
O=C(O)C1C2C=CC3(CN(Cc4ccncc4)C(=O)C13)O2 (configuration not stated) | 4 | . | -1 | -8.7* | .
COc1ccc(S(=O)(=O)N2CCN(C3CCN(Cc4ccccc4)CC3)CC2)cc1 | 3 | -4 | -2 | -1.8* | 2
CC1=C(C(N)=O)C(c2ccncc2)n2nc(-c3ccccc3Cl)nc2N1 (configuration not stated) | 6 | -1 | -1 | -1.1 | 13
Cc1cc(NC(=O)C(C)Oc2ccc(Cl)cc2Cl)n(-c2ccccc2)n1 (configuration not stated) | -2 | 0 | -2 | -0.52 | -15
Cc1cc(C)n2nc(Cc3ccccc3)nc2n1 | -10 | 2 | -1 | -1.4 | -11
